Source: PubChem BioAssay AID1259415 (National Center for Advancing Translational Sciences (NCATS), 2018)
About 18,000 (4.4%) of roughly 410,000 compounds were called active. Roughly 7% stayed inconclusive and do not appear here. No stated cut-off is given here; in the data, active means activity change below about -60%; inconclusive means no clear call, values can overlap the other calls; inactive means above about -39%. What follows is part of a selection rich in actives, with near analogues and random picks from the rest.

Test: qHTS Assay for inhibitors of the human cytomegalovirus (HCMV)
Settings: HFF cells, HCMV-luciferase reporter, 72 h; at 57.5 µM; stronger effect = lower value
Summary of the method: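 Two-dose cell screen: HFF monolayers treated with compounds and infected with luciferase-expressing HCMV at 1 PFU/cell, 72 h at 37C, then lysed for luciferase measurement.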
On the % scale 0 is the no-effect control and ±100 the full control effect.

| SMILES | activity change, negative = inhibition |
| --- | --- |
| C#CCOc1ccc(C2CC(=O)Nc3c2c(C)nn3-c2nc(C)cc(C)n2)cc1 (stereo not drawn) | -10.8% (inactive) |
| COc1ccc2c(c1)C(c1cccs1)=NNC(c1cccnc1)=N2 | -22.6% (inactive) |
| Cc1ccc(OCC(O)CN2CCN(CC(O)COc3ccc(C)cc3Cl)CC2)c(Cl)c1 (stereo not drawn) | -4.14% (inactive) |
| CC(Sc1nnc(COc2ccccc2)n1-c1ccccc1)C(=O)O (stereo not drawn) | -4.35% (inactive) |
| CSc1ncnc2c1ncn2CCCNCC1CCCCC1 | 8.49% (inactive) |
| O=C1NCC(Nc2ccccc2)C(=O)N1 (stereo not drawn) | -7.88% (inactive) |
| COc1cc(NC(=O)CCn2nc(C)cc2C)cc(OC)c1OC | 9.6% (inactive) |
| COc1cccc(-c2cc(C(=O)Nc3ccc(C)cc3)[nH]n2)c1 | 11.2% (inactive) |
| O=C(Cc1ccccc1Cl)N1CCOCC1 | -27.3% (inactive) |
| CC(C)(C)OC(=O)C[C@@H]1C/C=C\C[C@@H](CC(=O)N[C@H](CO)Cc2ccccc2)C(=O)NC[C@@H](c2ccccc2)OC1=O | -6.88% (inactive) |
| Cc1ccc(NC(=O)Cn2cnc3nc4c(cc3c2=O)CCCC4)cc1Cl | 19.1% (inactive) |
| COc1cc(OC)cc(C(=O)N[C@H](C(=O)OCC(=O)NC(C)c2ccccc2)C(C)C)c1 (stereo partly drawn) | -6.95% (inactive) |
| CCOC(=O)/C(=C\c1ccc([N+](=O)[O-])cc1)C(=O)c1cc(C(C)=O)c(Nc2ccccc2)s1 | -106% (active) |
| CCc1cccc(NC(=O)c2cnc(N3CCOCC3)c3ccccc23)c1 | 10.1% (inactive) |
| Oc1cccc(/C=N/Nc2ccc(Cl)nn2)c1O | -95.1% (active) |
| CCCCC(=O)OC1=CN(Cc2ccccc2)S(=O)(=O)c2ccccc21 | -6.62% (inactive) |
| CC1(C)OC(=O)C2=C(CC(CCc3ccccc3)OC2c2ccc(Cl)cc2)O1 (stereo not drawn) | 7.29% (inactive) |
| NC(=O)c1sc2nc3c(c(-c4ccccc4)c2c1N)CCC3 | -93.9% (active) |
| Cc1ccc(C)c(N2CCN(C(=O)C3CCC(CNS(=O)(=O)c4cccs4)CC3)CC2)c1 (stereo not drawn) | -30% (inactive) |
| COc1ccc(S(=O)(=O)c2c(Nc3cccc(Cl)c3)sc(C(=O)c3ccccc3)c2N)cc1 | 20.4% (inactive) |

| SMILES | activity change, negative = inhibition |
| --- | --- |
| COCCn1cnnc1SCC(=O)Nc1cccc(S(=O)(=O)N2CCCCC2)c1 | -23.6% (inactive) |
| CCN(CC)S(=O)(=O)c1nnc(NC(=O)COc2ccccc2Cl)s1 | -5.69% (inactive) |
| COCCNC(=O)c1ccc2c(c1)ncn2-c1ccc(C)c(Cl)c1 | 52.5% (inactive) |
| CCOc1ccccc1NC(=O)Cn1nnc(C(=O)NCc2cccs2)c1N | -78.3% (active) |
| Cc1ccc(N(Cc2cc(=O)[nH]c3ccccc23)C(=O)CCl)cc1 | -101% (active) |
| CCc1ccc2oc(=O)cc(CN3CCCCC3C)c2c1 (stereo not drawn) | -19% (inactive) |
| Cc1ccc(C2c3[nH]c4ccccc4c3CCN2C(=O)c2cccc(C)c2)cc1 (stereo not drawn) | -22.4% (inactive) |
| O=C(CCNS(=O)(=O)c1ccccc1C(F)(F)F)Nc1ccncc1 | 6.98% (inactive) |
| CCCSc1nc(NCc2ccco2)c2c3c(sc2n1)COC(C)(CC)C3 (stereo not drawn) | -2.99% (inactive) |
| C[C@@H]1CN([C@H](C)CO)C(=O)CCCn2cc(nn2)CO[C@H]1CN(C)C(=O)Nc1ccc(N2CCCCC2)cc1 | 5.98% (inactive) |
| O=C(CCNC(=O)c1ccccc1)NN=Cc1ccc(Br)o1 | -13.4% (inactive) |
| Cc1cccc(NS(=O)(=O)c2ccc(C)c(C(=O)NCC(c3ccccc3)N(C)C)c2)c1 (stereo not drawn) | -101% (active) |
| CC(C)S(=O)(=O)c1oc(-c2ccc(F)cc2)nc1S(=O)(=O)c1ccc(F)cc1 | -98.8% (active) |
| Cc1ccc(C)c(N2CCN(C(=O)CN3C(=O)COc4ccc(S(=O)(=O)N5CCCCCC5)cc43)CC2)c1 | -10.9% (inactive) |
| COc1ccc(-c2nc3scc(CCNS(=O)(=O)c4cc(F)ccc4OC)n3n2)cc1OC | 34.6% (inactive) |
| O=C(NC1CCCC1)N1CC(=O)N2[C@H](C1)[C@@H](c1ccc(Br)cc1)[C@@H]2CO | 13.9% (inactive) |
| O=c1c2ccccc2n(Cc2cccc(Cl)c2)c(=O)n1Cc1ccccc1 | -14.5% (inactive) |
| Cc1nc(-c2ccc([N+](=O)[O-])cc2)c(-c2ccccc2)o1 | -90.1% (active) |
| Cc1cccc(CN2CCN(C3CN(Cc4ccccc4)S(=O)(=O)C3)CC2)c1 (stereo not drawn) | -24.1% (inactive) |
| CCCc1nn2c(=O)cc(COC(=O)c3ccc(NC(=O)C(C)Oc4ccccc4)cc3)nc2s1 (stereo not drawn) | -18.3% (inactive) |

| SMILES | activity change, negative = inhibition |
| --- | --- |
| Cc1[nH]nc(-c2ccc(OCc3cnn(-c4ccccc4)c3)cc2O)c1Oc1ccc(Cl)cc1 | -95.2% (active) |
| CN(c1ccc(C(=O)N2CCc3ccccc3C2)cc1)S(C)(=O)=O | 5.34% (inactive) |
| CC(C)CNC(=S)NNC(=O)c1ccccc1OC(F)F | 2.34% (inactive) |
| N#Cc1cc([N+](=O)[O-])ccc1NCC1CCCO1 (stereo not drawn) | 11.1% (inactive) |
| CC(C)(C)c1nnc2sc(SCC(O)=C(C#N)c3nc4ccccc4[nH]3)nn2c1=O | -4.66% (inactive) |
| O=C(NNC(=O)c1ccco1)Nc1ccccc1 | -62% (active) |
| Cc1ccc(C)c(N2CCN(C(=O)CCCCCn3c(=S)[nH]c4ccc(N5CCOCC5)cc4c3=O)CC2)c1 | -88.3% (active) |
| Cc1cccc(N(CC(O)CN(C)C)S(=O)(=O)c2ccccc2)c1 (stereo not drawn) | -26.4% (inactive) |
| Cc1cc(C)n(CCNCc2c(C(=O)N3C[C@@H](C)O[C@@H](C)C3)nc3ccc(Cl)cn23)n1 | 18.2% (inactive) |
| Cc1cccc(OCC(=O)Nc2ccc(C(=O)O)cc2NC(=O)COc2cccc(C)c2)c1 | -3.05% (inactive) |
| CCN1C(=O)C(C(=O)NC(C)c2ccccc2)C2CC1(C)Oc1ccccc12 (stereo not drawn) | -37% (inactive) |
| COc1ccc(NC(=O)CN(C)C(=O)c2n[nH]c3ccccc23)cc1 | 5.1% (inactive) |
| Cc1scc(C(=O)NNC(=S)NCC(C)C)c1C | -1.28% (inactive) |
| COc1ccc(/C(N)=N/OC(=O)Oc2ccccc2)cc1 | 9.17% (inactive) |
| S=C(NCc1ccc(Cl)cc1)NC12CC3CC(CC(C3)C1)C2 | -100% (active) |
| Cc1ccc(N2C(=O)C(CC(=O)Nc3cccc(F)c3)N(CCc3ccncc3)C2=O)cc1 (stereo not drawn) | -29.9% (inactive) |
| O=C(C[n+]1cc(-c2ccc(Cl)c(Cl)c2)n2c1CCC2)c1cccs1 | -37.8% (inactive) |
| O=C(OCc1nc2ccccc2[nH]1)C1CCCCC1 | 4.12% (inactive) |
